The values below come from the OligoGym collection.
Also: reference of the scale not given here.

The first assay addresses CYLC1. Description: pooled miR-30 sensor sort-seq; sequence = guide strand. Conditions: shRNA.
The sequence TGAATCTTTCTTAGCATCCTTT came in with a sensor-assay potency score (higher = more potent) of -0.674.
Turning to TTCAGTATCTGAACCTTTGATT, the sensor-assay potency score (higher = more potent) is -0.393.
For TATTATCTGTCTTTGAATCTTT, the sensor-assay potency score (higher = more potent) stood at 0.0737.
On the same count and under the same terms, under TTGACTTCTTGGATTGTTCATT stands -0.552; under TATCTTTTTGTGAACAATTTTT, -1.47; under TTTAGTTTTCTCTTCTACTATT, -1.07.
TTGTTGCATATGAACCTCCTTT gave a sensor-assay potency score (higher = more potent) of -0.831.
Regarding TTTCTTGGAATCTTTCTTCAAA, the sensor-assay potency score (higher = more potent) is -0.0994.
TTTCTTGTCATCTTTCTTGACA: the sensor-assay potency score (higher = more potent) is -0.649.
The sequence TTCTCTTCTACTATTTGCTTGG came in with a sensor-assay potency score (higher = more potent) of -0.0318.
Take TTGAATGTAGTCTTTTTGGATG: the sensor-assay potency score (higher = more potent) was -0.77.
On the same count and under the same terms, under TTGCATCCTTTGCATCTCCTGA stands -0.744; under TTATTCTGTGAGTAATTCCTTA, -0.37; under TTCATCTTTCTGACTCTCCTTT, 0.625.
In turn, TTGGATGACATTCTGAATCCTC registered a sensor-assay potency score (higher = more potent) of 0.399.
On to TAATTTTTTCTTATCCTTCTTT, for which the sensor-assay potency score (higher = more potent) worked out at 0.0107.
With TATGGGATCATTACTAGTCTTT, the sensor-assay potency score (higher = more potent) was -0.233.
As for TTGTCATGTCTAGTAACTGTTA, the sensor-assay potency score (higher = more potent) was -0.717.
The sequence TTGATTTATCATTTGTACCTCT returned a sensor-assay potency score (higher = more potent) of 0.236.
Turning to TTGATGGAGGAACTCTACCTGT, the sensor-assay potency score (higher = more potent) is -0.867.
In turn, TTGAATTTGCAGATGTGCCATC had a sensor-assay potency score (higher = more potent) of -0.566.
Turning to TTGAATCTTTCTTAGCATCCTT, the sensor-assay potency score (higher = more potent) was -0.0997.

Another assay addresses CYP20A1. The description is as above. Conditions: shRNA.
On to ATGCTGACAATATCTGAGCTGC, for which the sensor-assay potency score (higher = more potent) is -0.739.
TATCATACTGTCTTCTAGGATC yielded a sensor-assay potency score (higher = more potent) of -0.814.
In turn, TTTGCAGTTATTATGCAACTGG showed a sensor-assay potency score (higher = more potent) of -0.736.
For TAAATCGGTCAATTTTTCCTTC, the sensor-assay potency score (higher = more potent) amounted to 0.481.
Regarding TTTATCTAATAATTCTTCTGAA, the sensor-assay potency score (higher = more potent) was -0.378.
In turn, TACACTAAGAAGTACTGTGGTC came in with a sensor-assay potency score (higher = more potent) of -0.206.
As for ATACTTTGTTTCAATAACCTGT, the sensor-assay potency score (higher = more potent) is -0.318.
TTCTTCTGAAAGCTTTAGGAGG showed a sensor-assay potency score (higher = more potent) of -0.987.
TTTTGAACTTCTTCAGAGGTGG: the sensor-assay potency score (higher = more potent) was found to be 0.0133.
On the same count and under the same terms, under TTCATCATCAAACCGATCTGGA stands -0.00182; under TCCTTCAATATCTTGAAGCTGG, -0.788.
As to TTATCTAATAATTCTTCTGAAA, the sensor-assay potency score (higher = more potent) was -1.37.

Another assay concerns the target CYP2E1. The assay is described as above. Conditions: shRNA.
For the sequence TTCATGGAGCTTCTCTTCGATC, the sensor-assay potency score (higher = more potent) was -1.27.
TTGAAATAGTCACTGTACTTGA came in with a sensor-assay potency score (higher = more potent) of -0.183.
Same read-out and setting: under TTGGTTGTCATACAAAACAGAG stands -1.2; under ATATTCTTCAATTCCAACTGGA, 0.347.
In turn, AAGTAGTGTAGAAAGCTGGGAA gave a sensor-assay potency score (higher = more potent) of 0.682.
ATGTAGGGCATCTCTTGCCTAT yielded a sensor-assay potency score (higher = more potent) of -1.01.
